Measured values reported in PubChem BioAssay (NCATS).
Inconclusive results are not listed. Activity calls are given as the source filed them. Unless noted, the call rests on the fitted dose curve; in most records, active means well fitted curve in the direction sought with a large enough effect; inconclusive means small, poorly fitted or top-dose-only effect, or another doubt; inactive means no such curve, though single readings can be large; an effect the other way counts as inactive or inconclusive.

Legend:
C33A = experiment: Primary qHTS to identify gynecologic anti-cancer compounds using libraries of approved drugs and bioactive compounds (AID 1345084); details: Gynecologic cancer cell panel viability, ATPlite luminescence, 48 h; series mostly up to 57.5 µM; further: nearly all actives have a fitted effect of over 55% in size; further: potency means the concentration at half of the fitted maximal effect
Summary of the method: (§1)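 Cytotoxicity screen measuring ATP content by luciferase luminescence. Each compound is applied at five concentrations for 48 h at 37 C with 5% CO2.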

CASKI = experiment: as above; details: Gynecologic cancer cell panel viability, ATPlite luminescence, 48 h; series mostly up to 57.5 µM
Summary of the method: as §1

Es-2 = experiment: as above; details: Gynecologic cancer cell panel viability, ATPlite luminescence, 48 h; series mostly up to 57.5 µM
Summary of the method: as §1

HeLa = experiment: as above; details: Gynecologic cancer cell panel viability, ATPlite luminescence, 48 h; series mostly up to 57.5 µM
Summary of the method: as §1

Hek293T = experiment: as above; details: Gynecologic cancer cell panel viability, ATPlite luminescence, 48 h, control line for the selectivity index; series mostly up to 57.5 µM
Summary of the method: as §1

JEG-3 = experiment: as above; details: Gynecologic cancer cell panel viability, ATPlite luminescence, 48 h; series mostly up to 57.5 µM
Summary of the method: as §1

OV90 = experiment: as above; details: Gynecologic cancer cell panel viability, ATPlite luminescence, 48 h; series mostly up to 57.5 µM
Summary of the method: as §1

PA-1 = experiment: as above; details: Gynecologic cancer cell panel viability, ATPlite luminescence, 48 h; series mostly up to 57.5 µM
Summary of the method: as §1

SKOV3 = experiment: as above; details: Gynecologic cancer cell panel viability, ATPlite luminescence, 48 h; series mostly up to 57.5 µM
Summary of the method: as §1

Tov-21-G = experiment: as above; details: Gynecologic cancer cell panel viability, ATPlite luminescence, 48 h; series mostly up to 57.5 µM
Summary of the method: as §1

Tov112D = experiment: as above; details: Gynecologic cancer cell panel viability, ATPlite luminescence, 48 h; series mostly up to 57.5 µM
Summary of the method: as §1

[1] = Drug repurposing screens with cells derived from glioblastoma tumor samples (AID 1345199); details: GBM patient neurospheres viability, ATP luminescence, 48 h; further: nearly all actives have a fitted effect of over 40% in size; further: potency means the concentration at half of the fitted maximal effect; on activity, negative = cell killing: on the % scale 0 is the no-effect control and ±100 the full control effect
Summary of the method: (§2)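 Primary testing used CD133+ neurospheres from four GBM patients, seven concentrations, 48 h exposure and ATP-based viability; confirmation added three slower-growing patient lines.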

astro = experiment: as above; details: viability, ATP luminescence, 48 h; series mostly up to 45.9 µM
Summary of the method: as §2

[2] = qHTS assay for small molecule activators of the human pregnane X receptor (PXR) signaling pathway (AID 720659; call rule not given here; further: 0% is about no effect)
[3] = qHTS assay to identify inhibitors of the type 1 interferon - major histocompatibility complex class I in skeletal muscle: Counter screen cell viability and HiBit confirmation (AID 1347412); details: iHSKM muscle cells + IFN-b, HiBiT or CellTiter-Glo, 24 h; Potency: HiBiT; Viability, at 45.9 µM (top of the series); further: on the % scale 0 is the no-effect control and ±100 the full control effect; nearly all actives have a fitted effect of over 60% in size
Summary of the method: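 Duplicate plates, pinned identically: one read for HiBiT-tagged endogenous HLA-B luminescence, the other for ATP-content viability via CellTiter Glo. Cells were genome-engineered human myoblasts given 4 ng/ml IFN-b; compounds 12-pt, 1:3 from 46 uM final; 24 hr exposure.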

[4] = at 45.9 µM (top of the series), tumour line B
[5] = at 45.9 µM (top of the series), tumour line D
[6] = at 46.1 µM (top of the series), tumour line C

C[N+](C)(CCOc1ccccc1)Cc1cccs1
inactive: Potency (C33A) | Potency (CASKI) | Potency (Es-2) | Potency (HeLa) | Potency (Hek293T) | Potency (JEG-3) | Potency (OV90) | Potency (PA-1) | Potency (SKOV3) | Potency (Tov-21-G) | Potency (Tov112D) | activity, negative = cell killing [1, 4] -1.12% | activity, negative = cell killing [1, 5] -8.83% | activity, negative = cell killing [1, 6] -14.1% | Potency (astro)

O=[N+]([O-])c1cncn1CCN1CCOCC1
inactive: Potency (C33A) | Potency (CASKI) | Potency (Es-2) | Potency (HeLa) | Potency (Hek293T) | Potency (JEG-3) | Potency (OV90) | Potency (PA-1) | Potency (SKOV3) | Potency (Tov-21-G) | Potency (Tov112D)

CN1CC[C@H](c2c(O)cc(O)c3c(=O)cc(-c4ccccc4Cl)oc23)[C@H](O)C1
active: Potency (C33A) 1.26 µM | Potency (CASKI) 0.708 µM | Potency (Es-2) 0.708 µM | Potency (HeLa) 0.794 µM | Potency (PA-1) 0.447 µM | Potency (Tov112D) 1.12 µM
inactive: Potency (JEG-3)

C[C@H]1C[C@H]2[C@@H]3CCC4=CC(=O)C=C[C@]4(C)[C@H]3C(=O)C[C@]2(C)[C@@]1(O)C(=O)CO
inactive: Potency (C33A) | Potency (CASKI) | Potency (Es-2) | Potency (HeLa) | Potency (Hek293T) | Potency (JEG-3) | Potency (PA-1) | Potency (SKOV3) | Potency (Tov-21-G) | Potency (Tov112D)

CCCCCCCCCCCCCCCC[n+]1ccccc1
active: Potency (C33A) 17.8 µM | Potency (CASKI) 7.94 µM | Potency (Es-2) 17.8 µM | Potency (Hek293T) 8.91 µM | Potency (OV90) 31.6 µM | Potency (Tov-21-G) 31.6 µM | Potency (astro) 3.16 µM
inactive: outcome [2]

Nc1ncnc2c1ncn2Cc1c(F)cccc1Cl
inactive: Potency (C33A) | Potency (CASKI) | Potency (Es-2) | Potency (HeLa) | Potency (Hek293T) | Potency (JEG-3) | Potency (OV90) | Potency (PA-1) | Potency (SKOV3) | Potency (Tov-21-G) | Potency (Tov112D)

CCC1(c2cnc[nH]2)Cc2ccccc2C1
inactive: Potency (C33A) | Potency (CASKI) | Potency (Es-2) | Potency (HeLa) | Potency (Hek293T) | Potency (JEG-3) | Potency (OV90) | Potency (PA-1) | Potency (SKOV3) | Potency (Tov-21-G) | Potency (Tov112D)

O=C(CCC1CCN(Cc2ccccc2)CC1)c1ccc2c(c1)NCCCC2
inactive: Potency (C33A) | Potency (CASKI) | Potency (Es-2) | Potency (HeLa) | Potency (Hek293T) | Potency (JEG-3) | Potency (Tov-21-G) | Potency (Tov112D)

CCCC(=O)O[C@]1(C(=O)CCl)[C@@H](C)C[C@H]2[C@@H]3CCC4=CC(=O)C=C[C@]4(C)[C@@]3(F)C(=O)C[C@@]21C
inactive: Potency (C33A) | Potency (CASKI) | Potency (Es-2) | Potency (HeLa) | Potency (JEG-3) | Potency (OV90) | Potency (PA-1) | Potency (Tov-21-G) | Potency (Tov112D)

C/C(=C(/OCCOc1ccc(Cl)cc1)c1ccc(Cl)cc1Cl)n1ccnc1
inactive: Potency (C33A) | Potency (CASKI) | Potency (Es-2) | Potency (HeLa) | Potency (Hek293T) | Potency (JEG-3) | Potency (OV90) | Potency (PA-1) | Potency (SKOV3) | Potency (Tov-21-G) | Potency (Tov112D)

C=CCNc1nc(NCC=C)nc(N2CCN(C(c3ccc(F)cc3)c3ccc(F)cc3)CC2)n1
inactive: Potency (C33A) | Potency (CASKI) | Potency (Es-2) | Potency (HeLa) | Potency (JEG-3) | Potency (PA-1) | Potency (Tov-21-G) | Potency (Tov112D)

CC(=O)OCC(=O)[C@@]1(O)CCC2C3CCC4=CC(=O)CC[C@]4(C)C3[C@@H](O)C[C@@]21C (stereo partly drawn)
inactive: Potency (C33A) | Potency (CASKI) | Potency (Es-2) | Potency (HeLa) | Potency (Hek293T) | Potency (JEG-3) | Potency (OV90) | Potency (PA-1) | Potency (SKOV3) | Potency (Tov-21-G) | Potency (Tov112D) | activity, negative = cell killing [1, 4] -6.98% | activity, negative = cell killing [1, 5] -11.4% | activity, negative = cell killing ([1]; at 46 µM (top of the series), tumour line A) -11.4% | activity, negative = cell killing [1, 6] 20.9% | Potency (astro)

O=C(Nc1ccc(Cl)cc1)Nc1ccc(Cl)c(C(F)(F)F)c1
inactive: Potency (JEG-3)
active: Potency (C33A) 17.8 µM | Potency (Es-2) 28.2 µM | Potency (HeLa) 14.1 µM | Potency (Hek293T) 14.1 µM | Potency (OV90) 25.1 µM | Potency (Tov112D) 31.6 µM | Potency (astro) 10 µM

CC(CC1c2ccccc2CCc2ccccc21)CN(C)C (stereo not drawn)
inactive: Potency (C33A) | Potency (CASKI) | Potency (Es-2) | Potency (HeLa) | Potency (JEG-3) | Potency (PA-1) | Potency (Tov-21-G) | Potency (Tov112D)
active: Potency (OV90) 17.8 µM

CCOC(=O)O[C@]1(C(=O)OCCl)CC[C@H]2[C@@H]3CCC4=CC(=O)C=C[C@]4(C)[C@H]3[C@@H](O)C[C@@]21C
inactive: Potency (C33A) | Potency (CASKI) | Potency (Es-2) | Potency (HeLa) | Potency (Hek293T) | Potency (JEG-3) | Potency (OV90) | Potency (PA-1) | Potency (Tov-21-G) | Potency (Tov112D) | Potency [3]
